Screens from PubChem BioAssay.
Hits are enriched below; roughly 9.2% of the tested compounds scored in any of these assays.
Rab9 promoter act: activators of Rab9 promoter. Huh7 Rab9 promoter-luciferase reporter, luminescence, 24 h. Potency, µM (doses to about 9.22 µM), for the others: top-dose activation, negative = inhibition, actives largely listed as activators. 320,000 tested, 2.8% active. AID 485297; note: % of control where 0% means no effect; nearly all actives have a fitted effect of over 60% in size
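Cells were plated at 1500 per well in reduced-serum medium with 10% FBS and left 2 h. Compound in DMSO was then added for 24 h at 37 °C. Reporter signal was read by luminescence after 10 min with luciferase detection reagent.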
NPC1 prom act: activators of NPC1 promoter; Potency, µM (highest dose often 9.22 µM), without a hit: at the highest dose activation, usual class: activators; Huh7 NPC1 promoter luciferase reporter, 24 h; 320,000 tested, 2.4% active; note: % of control where 0% means no effect; nearly all actives have a fitted effect of over 60% in size
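Stably transfected Huh7 (NPC1 promoter→luciferase), 1500 cells/well in Opti-MEM + 10% FBS, 2 h settle, then compound 24 h at 37 °C. Luminescence after 10 min with Amplite reagent.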
ELG1 DNA repair: ELG1-dependent DNA repair inhibition | AID 504467 | HEK293T ELG1-luciferase reporter, luminescence, 16 h; DNA damage induced by 5-fluorouridine | 330,000 tested, 2.3% active | Potency, µM (doses to about 46.1 µM), for the others: at the top dose activity change, negative = inhibition, usual class: inhibitors; note: % is set by controls: 0 for no effect and ±100 for the full control effect; nearly all actives have a fitted effect of over 55% in size
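Overnight (16 hr) co-exposure of 2,000 cells/well to 5-fluorouridine and compound at 37 °C preceded detection. Luciferase was quantified via ONE-Glo luminescence; loss of signal denotes inhibition.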
FLuc modulator: inhibits or activates purified firefly luciferase, miR-21 counter-screen. purified FLuc, Km substrates, luminescence inhibition. Potency, µM (top dose mostly 57.5 µM), for inactives: at the highest dose activity change, negative = inhibition, most hits filed as inhibitors. 360,000 tested, 6.9% active;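 note: plate controls were vehicle for no effect and reference inhibitor for full effect; nearly all actives have a fitted effect of over 55% in size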
Target sequence (P08659 whole entry, looked up): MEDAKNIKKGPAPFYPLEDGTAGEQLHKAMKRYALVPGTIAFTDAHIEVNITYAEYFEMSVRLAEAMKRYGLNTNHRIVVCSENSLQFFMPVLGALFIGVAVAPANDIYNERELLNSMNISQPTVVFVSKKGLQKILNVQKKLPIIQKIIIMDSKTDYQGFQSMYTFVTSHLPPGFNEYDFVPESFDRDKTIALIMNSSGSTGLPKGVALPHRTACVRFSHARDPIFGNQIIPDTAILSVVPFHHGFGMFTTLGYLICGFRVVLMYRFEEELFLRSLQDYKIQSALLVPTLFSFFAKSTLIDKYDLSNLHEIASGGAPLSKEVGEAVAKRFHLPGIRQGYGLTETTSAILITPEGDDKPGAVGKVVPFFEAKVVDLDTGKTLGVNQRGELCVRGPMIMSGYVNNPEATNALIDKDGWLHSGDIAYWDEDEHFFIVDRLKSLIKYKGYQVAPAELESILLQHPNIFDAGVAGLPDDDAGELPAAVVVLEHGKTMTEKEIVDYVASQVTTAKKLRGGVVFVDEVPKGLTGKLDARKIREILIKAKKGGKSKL
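Purified P. pyralis luciferase (10nM final) with 10uM D-luciferin and 10uM ATP (Km levels) in 50mM Tris acetate pH 7.5, 10mM Mg acetate, 0.01% Tween-20, 0.05% BSA; qHTS 6-point titration, ~60 µM downward; luminescence read.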
SMN2 splice up: SMN2 splice variant enhancement; 210,000 tested, 2.8% active; HEK293 SMN2-luciferase splicing reporter, luminescence, 30-36 h; Potency, µM (titrated, usually from 46.1 µM), for the others: at the highest dose activity change, positive = activation, usual class: activators; note: % of control where 0% means no effect; nearly all actives have a fitted effect of over 55% in size
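qHTS luciferase splicing reporter: luminescence rises when SMN2 exon 7 is included in transfected HEK293 cells. Compound exposure lasted 30-36 h at 37C, with 4.5 mM final sodium butyrate as control, followed by a ONE-Glo read.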
ELG1 genotoxic: induces genotoxicity in HEK293T cells with luciferase-tagged ELG1 | HEK293T ELG1-luciferase reporter, luminescence, 16 h | Potency, µM (doses to about 46 µM), without a hit: top-dose activity change, positive = activation, actives largely listed as activators | 330,000 tested, 1.3% active; note: % of control where 0% means no effect; nearly all actives have a fitted effect of over 60% in size
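HEK293T cells expressing luciferase-tagged ELG1 were exposed to compound or DMSO vehicle for 16 hr at 37 °C and 5% CO2. Luciferase activity was then measured with ONE-Glo after 30 min at room temperature.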
The depositor's hits bear a star; ? = inconclusive; . = not tested or not shown; [ ] = remark or other dose. Calls come from the whole dose curve; as a rule, active = well fitted curve in the direction sought with a large enough effect; inconclusive = small, poorly fitted or top-dose-only effect, or another doubt; inactive = no such curve, though single readings can be large; an effect the other way counts as inactive or inconclusive. Potency is the fitted concentration of half-maximal effect.

SMILES | Rab9 promoter act | NPC1 prom act | ELG1 DNA repair | FLuc modulator | SMN2 splice up | ELG1 genotoxic
CC(=O)c1c(C)[nH]c(C(=O)OCc2ccccc2)c1C | ? | ? | ? | 15µM* | ? | 18µM*
Cc1ccccc1-c1cn(-c2ccccc2)c(=S)[nH]1 | -2% | 1% | 0% | -3% | . | 6%
CCCCN(CC)C(=O)c1cc2cc3ccc(OC)cc3nc2o1 | ? | ? | ? | 15µM* | -5% | 4%
COc1cc(-c2noc(C)c2C#CC2(N)CCCCC2)cc(OC)c1OC | 4% | 1% | ? | 1% | . | 5%
O[C@@H](c1cc(C(F)(F)F)nc2c(Cl)cc(Cl)cc12)C1CCCCN1 (some centres not stated) | . | . | . | . | -1%[9.22 µM] | .
O=S(=O)(c1ccc(OCC2CO2)cc1)c1ccc(OCC2CO2)cc1 (configuration not stated) | 4% | 4% | 7% | -15% | -14% | 12%
COc1ccc(NC2CCCN(C(=O)c3ccc(C(C)=O)s3)C2)cc1 (configuration not stated) | 0% | 2% | 10% | 2% | . | 3%
CC(=O)N/C(=C\c1ccccc1)C(=O)OCC(=O)Nc1cc(S(=O)(=O)N(C)C)ccc1C | 2% | 0% | 4% | 3% | . | -1%
COc1cc(/C=C/c2ccc3c([N+](=O)[O-])cccc3n2)ccc1OCC(=O)O | 0% | 3% | 14% | 3.4µM* | . | 2%
COc1ccccc1NC(=O)COc1ccc2c(c1)OCO2 | -39% | ? | ? | 15µM* | . | ?
CN1CCc2c(n(CC(O)CN3C(=O)c4ccccc4S3(=O)=O)c3ccccc23)C1=O (configuration not stated) | 2% | -3% | 15µM* | 1% | -12% | -2%
OCCC1CN(Cc2cccn2-c2ncccn2)CCN1CCc1ccccc1 (configuration not stated) | 2% | 0% | -3% | 0% | . | -1%
CCCOc1ccc(-c2nnc(-c3ccncc3)o2)cc1 | ? | 3.5µM* | ? | 4.8µM* | ? | 2.1µM*
COc1cccc2cc(CC(=O)c3ccccc3)c(=O)oc12 | ? | ? | ? | 17µM* | . | 11%
CC(=O)NCc1ccc(-c2csc(NC(=O)CCc3nc4ccccc4c(=O)[nH]3)n2)s1 | . | . | 21µM* | . | . | -4%
Cc1cc(NC(=O)c2ccccc2)ccc1NC(=O)Cc1ccccc1 | 9% | -4% | -21% | ? | . | 4%
Cc1ccc(S(=O)(=O)N2CCC(C(=O)OCC(=O)N3CCCC(C)C3)CC2)cc1C (configuration not stated) | -3% | 1% | 2% | 2% | . | 0%
COc1ccc(-c2csc(NC(=S)NC(=O)c3cccs3)n2)cc1OC | -5% | -3% | 21µM* | ? | -8% | -9%
CCOC(=O)C1(Cc2cccc(OC)c2)CCCN(C(=O)c2ccccc2C)C1 (configuration not stated) | ? | ? | ? | 27µM* | . | 11%
Cc1c(-c2ccccn2)c(=O)[nH]n1-c1ccc(F)cc1 | 0.5µM* | 3.5µM* | ? | 3µM* | 5.6µM* | ?
CCOC(=O)C1(Cc2cccc(OC)c2)CCN(Cc2cccnc2)CC1 | 14% | -2% | ? | 5.4µM* | . | ?
C=CCNC(=S)N1CCC(C(=O)c2ccc(F)cc2)CC1 | 0% | -1% | ? | 1% | . | 2%
COc1ccc(C(C[N+](=O)[O-])C2(c3ccc(OC)c(OC)c3)C(=O)c3ccccc3C2=O)cc1 (configuration not stated) | ? | 28% | ? | 6µM* | 25µM* | -13%
O=C(/C=C/c1cccc2ccccc12)N1CCOCC1 | ? | ? | ? | 15µM* | . | ?
COC(=O)c1ccccc1NS(=O)(=O)c1cc2c3c(c1)CC(=O)N3CCC2 | . | . | . | -2% | . | .
SMILES | Rab9 promoter act | NPC1 prom act | ELG1 DNA repair | FLuc modulator | SMN2 splice up | ELG1 genotoxic
CC1CN(CC(=O)NN=C(c2ccccc2)c2ccccc2)CC(C)O1 (configuration not stated) | 1% | -2% | 9% | 4% | . | 0%
CCOC(=O)c1cnc2c(-c3cccc(Br)c3)cnn2c1C | 3.5µM* | 3.2µM* | ? | 2.4µM* | . | ?
O=C(N/N=C/c1ccccn1)c1cc(-c2ccccc2)nc2ccccc12 | 1% | -3% | 25% | 13µM* | . | ?
CSC1=NCCN1C(=O)c1c(-c2c(F)cccc2Cl)noc1C | 1% | 0% | 29% | 2% | . | -2%
O=C(Nc1ccc(Cl)c(Cl)c1)C1CCN(C(=O)c2ccco2)CC1 | -1% | 0% | 1% | -4% | . | -2%
CCCn1cnc2cc(NCc3cccs3)ccc21 | ? | ? | ? | 19µM* | . | ?
CCOC(=O)C1=C(C)NC(=S)NC1c1ccc(-c2ccc(Cl)cc2)o1 (configuration not stated) | -8% | 2% | ? | -10% | -22% | -5%
CC(=O)c1cccc(S(=O)(=O)NCC2CCCCC2)c1 | ? | 0.0005µM* | -7% | -1% | ? | 0%
Cc1ccc(S(=O)(=O)N(CC(=O)N(C(C)C)C(C)C)C(=O)N2CCN(C)CC2)cc1 | -1% | -2% | 13% | 3% | . | 1%
Cn1cccc1/C=N/NC(=O)Cc1ccccc1 | 9% | -2% | 14% | -9% | . | 0%
Cc1ccc(C(=O)Nc2cccc(C(=O)N/N=C/c3ccc(F)cc3)c2)cc1 | 1.4µM* | 2.2µM* | ? | 2.4µM* | . | 15%
CC(C)Oc1ccc(CCC(=O)NNC(=O)c2ccccc2C(=O)O)cc1 | -2% | 6% | ? | -8% | . | 2%
COc1ccc(Oc2ncc3nc(-c4ccccc4)c(=O)n(C4CC4)c3n2)cc1 | . | . | . | . | -20% | .
COc1ccc(NC(=O)c2ccc(CN3CCc4ccccc4C3)cc2)cc1OC | -3% | -4% | ? | ? | . | 3%
COc1ccccc1Nc1c2c(nc3ccccc13)CCC2 | -25% | -26% | ? | 6% | . | -6%
